Experiment [1] deals with Protein kinase C gamma type (Homo sapiens) (UniProt P05129). The settings on record: at 1 µM.
In experiment [2] the target is T1, Protein kinase C iota type (Homo sapiens) (UniProt P41743).
T1 sequence (whole entry): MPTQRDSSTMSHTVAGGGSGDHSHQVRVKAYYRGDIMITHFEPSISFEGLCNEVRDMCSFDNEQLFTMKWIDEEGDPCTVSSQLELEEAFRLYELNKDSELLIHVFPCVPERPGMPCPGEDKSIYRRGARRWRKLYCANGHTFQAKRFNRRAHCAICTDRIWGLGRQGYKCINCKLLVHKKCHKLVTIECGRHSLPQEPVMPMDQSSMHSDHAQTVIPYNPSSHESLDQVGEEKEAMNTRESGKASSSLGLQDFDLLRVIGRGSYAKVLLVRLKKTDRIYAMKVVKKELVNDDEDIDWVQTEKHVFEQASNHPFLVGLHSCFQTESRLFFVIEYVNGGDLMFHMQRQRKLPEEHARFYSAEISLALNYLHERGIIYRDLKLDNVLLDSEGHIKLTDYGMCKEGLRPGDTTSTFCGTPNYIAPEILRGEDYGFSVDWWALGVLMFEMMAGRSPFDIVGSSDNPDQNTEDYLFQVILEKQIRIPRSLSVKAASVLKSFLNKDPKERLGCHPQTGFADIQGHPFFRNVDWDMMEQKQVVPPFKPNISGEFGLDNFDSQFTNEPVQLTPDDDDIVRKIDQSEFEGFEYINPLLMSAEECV
The settings on record: at 0.1 µM.

The target in experiment [3] is T1, Protein kinase C iota type (Homo sapiens). The note with it: at 1 µM.
Experiment [4] deals with Protein kinase C theta type (Homo sapiens) (UniProt Q04759). The note with it: at 0.1 µM.
Experiment [5] has the same target. The note with it: at 1 µM.
Experiment [6] deals with Protein kinase C beta type (Homo sapiens) (UniProt P05771). The note with it: at 0.1 µM.
Experiment [7] shares this target. The note with it: at 1 µM.
For experiment [8], the target named is T2, Serine/threonine-protein kinase D1 (Homo sapiens) (UniProt Q15139).
T2 sequence (whole entry): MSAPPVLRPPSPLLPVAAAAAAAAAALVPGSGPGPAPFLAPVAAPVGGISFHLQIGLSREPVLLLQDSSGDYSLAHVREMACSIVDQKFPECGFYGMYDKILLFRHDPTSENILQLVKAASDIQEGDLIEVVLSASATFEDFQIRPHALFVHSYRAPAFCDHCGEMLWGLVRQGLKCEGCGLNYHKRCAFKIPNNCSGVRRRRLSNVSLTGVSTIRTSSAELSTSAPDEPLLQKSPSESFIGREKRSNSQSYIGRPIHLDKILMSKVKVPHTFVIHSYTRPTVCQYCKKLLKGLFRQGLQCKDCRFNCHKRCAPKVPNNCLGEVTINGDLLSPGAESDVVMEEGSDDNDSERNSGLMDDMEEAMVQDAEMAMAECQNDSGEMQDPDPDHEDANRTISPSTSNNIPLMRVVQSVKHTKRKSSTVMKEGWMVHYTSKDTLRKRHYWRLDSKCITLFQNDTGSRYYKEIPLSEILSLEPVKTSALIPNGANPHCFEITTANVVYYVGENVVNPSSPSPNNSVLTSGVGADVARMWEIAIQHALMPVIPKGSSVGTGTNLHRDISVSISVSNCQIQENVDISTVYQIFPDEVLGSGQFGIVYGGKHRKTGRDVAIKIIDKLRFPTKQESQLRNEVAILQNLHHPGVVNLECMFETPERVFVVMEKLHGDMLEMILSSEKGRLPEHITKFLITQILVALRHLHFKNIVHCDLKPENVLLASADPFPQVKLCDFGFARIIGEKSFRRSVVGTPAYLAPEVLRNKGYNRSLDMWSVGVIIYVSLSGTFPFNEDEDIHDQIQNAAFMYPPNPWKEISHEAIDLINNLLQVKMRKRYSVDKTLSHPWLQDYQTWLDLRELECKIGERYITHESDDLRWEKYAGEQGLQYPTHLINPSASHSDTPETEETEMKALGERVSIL
The settings on record: at 0.1 µM.

In experiment [9] the target is T2, Serine/threonine-protein kinase D1 (Homo sapiens). The settings on record: at 1 µM.
In experiment [10] the target is T3, Serine/threonine-protein kinase D2 (Homo sapiens) (UniProt Q9BZL6).
T3 sequence (whole entry): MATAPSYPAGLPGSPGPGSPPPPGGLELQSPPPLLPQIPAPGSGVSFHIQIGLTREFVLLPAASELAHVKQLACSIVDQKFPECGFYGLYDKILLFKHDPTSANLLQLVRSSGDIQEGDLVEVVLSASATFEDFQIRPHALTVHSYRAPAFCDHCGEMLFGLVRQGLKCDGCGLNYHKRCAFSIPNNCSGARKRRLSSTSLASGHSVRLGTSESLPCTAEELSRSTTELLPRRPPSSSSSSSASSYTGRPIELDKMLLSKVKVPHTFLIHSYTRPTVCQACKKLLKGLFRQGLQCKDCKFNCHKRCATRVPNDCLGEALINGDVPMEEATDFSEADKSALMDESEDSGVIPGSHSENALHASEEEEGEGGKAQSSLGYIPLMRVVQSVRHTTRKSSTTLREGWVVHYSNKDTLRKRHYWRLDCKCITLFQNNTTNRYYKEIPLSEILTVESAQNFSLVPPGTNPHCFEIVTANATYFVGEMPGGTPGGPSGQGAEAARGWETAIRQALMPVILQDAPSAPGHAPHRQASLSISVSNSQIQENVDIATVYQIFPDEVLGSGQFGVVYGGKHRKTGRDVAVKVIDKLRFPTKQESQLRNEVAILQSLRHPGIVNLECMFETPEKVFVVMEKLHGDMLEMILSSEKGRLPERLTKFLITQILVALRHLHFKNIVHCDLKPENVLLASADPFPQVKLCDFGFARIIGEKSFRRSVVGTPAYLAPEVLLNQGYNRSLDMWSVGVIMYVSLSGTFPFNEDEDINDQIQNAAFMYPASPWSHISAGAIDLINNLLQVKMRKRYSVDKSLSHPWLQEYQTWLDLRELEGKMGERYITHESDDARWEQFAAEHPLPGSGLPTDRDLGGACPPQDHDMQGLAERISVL
The note with it: at 0.1 µM.

Experiment [11] has as its target T3, Serine/threonine-protein kinase D2 (Homo sapiens). The settings on record: at 1 µM.
The target of experiment [12] is T4, Serine/threonine-protein kinase D3 (Homo sapiens) (UniProt O94806).
T4 sequence (whole entry): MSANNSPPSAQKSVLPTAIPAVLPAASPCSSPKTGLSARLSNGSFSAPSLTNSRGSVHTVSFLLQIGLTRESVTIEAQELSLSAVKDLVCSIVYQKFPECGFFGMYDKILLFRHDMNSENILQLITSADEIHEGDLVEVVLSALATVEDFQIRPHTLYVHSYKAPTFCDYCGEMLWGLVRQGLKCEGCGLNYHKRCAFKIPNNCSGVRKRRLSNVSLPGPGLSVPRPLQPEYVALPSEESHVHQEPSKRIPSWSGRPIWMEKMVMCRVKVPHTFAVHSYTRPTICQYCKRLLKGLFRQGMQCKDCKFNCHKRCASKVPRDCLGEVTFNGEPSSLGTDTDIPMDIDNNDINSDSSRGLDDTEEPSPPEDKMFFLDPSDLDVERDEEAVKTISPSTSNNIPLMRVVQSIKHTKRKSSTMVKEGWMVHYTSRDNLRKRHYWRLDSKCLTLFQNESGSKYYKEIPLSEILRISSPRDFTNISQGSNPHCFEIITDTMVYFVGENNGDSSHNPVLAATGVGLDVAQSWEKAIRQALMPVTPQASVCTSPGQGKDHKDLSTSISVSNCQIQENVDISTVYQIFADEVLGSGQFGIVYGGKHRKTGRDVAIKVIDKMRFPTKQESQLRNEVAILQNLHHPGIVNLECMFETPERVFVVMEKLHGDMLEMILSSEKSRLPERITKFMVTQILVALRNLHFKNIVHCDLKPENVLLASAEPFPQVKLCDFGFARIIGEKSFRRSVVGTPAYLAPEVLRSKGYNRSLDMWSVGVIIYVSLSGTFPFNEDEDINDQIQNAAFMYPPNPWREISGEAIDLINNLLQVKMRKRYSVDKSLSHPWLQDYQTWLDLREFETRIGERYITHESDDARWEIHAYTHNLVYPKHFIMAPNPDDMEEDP
The settings on record: at 0.1 µM.

Experiment [13] addresses T4, Serine/threonine-protein kinase D3 (Homo sapiens). The note with it: at 1 µM.
For experiment [14], the target named is T5, cGMP-dependent protein kinase 1 (Homo sapiens) (UniProt Q13976).
T5 sequence (whole entry): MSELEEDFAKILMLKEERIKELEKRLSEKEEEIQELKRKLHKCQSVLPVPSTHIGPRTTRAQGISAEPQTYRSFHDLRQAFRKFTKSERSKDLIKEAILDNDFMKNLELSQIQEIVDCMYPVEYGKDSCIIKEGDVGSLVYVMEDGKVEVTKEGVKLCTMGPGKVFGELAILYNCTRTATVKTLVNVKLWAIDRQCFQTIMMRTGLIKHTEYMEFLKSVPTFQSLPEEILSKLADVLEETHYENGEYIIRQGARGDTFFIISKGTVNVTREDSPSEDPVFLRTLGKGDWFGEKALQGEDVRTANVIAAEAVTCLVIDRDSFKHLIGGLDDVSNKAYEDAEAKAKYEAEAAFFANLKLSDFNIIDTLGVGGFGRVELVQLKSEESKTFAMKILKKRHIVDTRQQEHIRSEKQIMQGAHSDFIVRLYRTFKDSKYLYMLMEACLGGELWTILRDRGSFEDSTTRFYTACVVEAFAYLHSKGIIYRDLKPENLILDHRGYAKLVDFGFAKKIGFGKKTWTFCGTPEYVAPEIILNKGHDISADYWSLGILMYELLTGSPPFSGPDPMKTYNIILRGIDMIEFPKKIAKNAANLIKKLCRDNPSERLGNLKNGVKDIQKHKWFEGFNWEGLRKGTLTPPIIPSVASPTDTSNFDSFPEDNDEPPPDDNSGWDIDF
The settings on record: at 0.1 µM.

In experiment [15] the target is T5, cGMP-dependent protein kinase 1 (Homo sapiens). The settings on record: at 1 µM.
Experiment [16] concerns the target T6, cGMP-dependent protein kinase 2 (Homo sapiens) (UniProt Q13237).
T6 sequence (whole entry): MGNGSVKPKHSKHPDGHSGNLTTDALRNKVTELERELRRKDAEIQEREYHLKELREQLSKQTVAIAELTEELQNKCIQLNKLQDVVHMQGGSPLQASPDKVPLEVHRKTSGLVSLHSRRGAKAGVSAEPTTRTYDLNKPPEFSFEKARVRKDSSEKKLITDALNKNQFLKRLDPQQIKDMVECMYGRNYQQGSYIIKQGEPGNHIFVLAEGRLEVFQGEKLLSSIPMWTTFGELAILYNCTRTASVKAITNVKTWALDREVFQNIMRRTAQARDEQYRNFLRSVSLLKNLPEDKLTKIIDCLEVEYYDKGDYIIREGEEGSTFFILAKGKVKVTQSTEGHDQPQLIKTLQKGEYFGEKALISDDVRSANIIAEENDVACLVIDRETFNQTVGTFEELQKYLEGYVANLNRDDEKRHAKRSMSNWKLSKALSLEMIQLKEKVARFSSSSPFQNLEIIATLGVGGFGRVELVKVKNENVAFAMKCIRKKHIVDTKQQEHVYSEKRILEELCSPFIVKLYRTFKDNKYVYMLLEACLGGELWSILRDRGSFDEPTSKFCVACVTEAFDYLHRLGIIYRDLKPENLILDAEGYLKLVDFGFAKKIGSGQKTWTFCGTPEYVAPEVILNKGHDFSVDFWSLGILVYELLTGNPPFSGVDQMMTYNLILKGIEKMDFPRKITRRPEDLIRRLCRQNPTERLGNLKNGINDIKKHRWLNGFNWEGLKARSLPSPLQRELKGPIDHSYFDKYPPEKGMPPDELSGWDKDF
The settings on record: at 0.1 µM.

In experiment [17] the target is T6, cGMP-dependent protein kinase 2 (Homo sapiens). The settings on record: at 1 µM.
In experiment [18] the target is T7, cAMP-dependent protein kinase catalytic subunit PRKX (Homo sapiens) (UniProt P51817).
T7 sequence (whole entry): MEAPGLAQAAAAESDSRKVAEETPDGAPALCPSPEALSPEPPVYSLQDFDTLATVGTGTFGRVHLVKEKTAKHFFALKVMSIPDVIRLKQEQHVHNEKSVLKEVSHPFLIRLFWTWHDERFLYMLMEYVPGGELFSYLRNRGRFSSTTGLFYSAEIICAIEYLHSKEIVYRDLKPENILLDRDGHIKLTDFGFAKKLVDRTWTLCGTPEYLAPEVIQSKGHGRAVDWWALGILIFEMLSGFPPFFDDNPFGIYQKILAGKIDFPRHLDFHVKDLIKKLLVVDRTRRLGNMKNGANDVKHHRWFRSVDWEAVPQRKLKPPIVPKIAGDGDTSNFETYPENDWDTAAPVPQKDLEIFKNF
The note with it: at 0.1 µM.

In experiment [19] the target is T7, cAMP-dependent protein kinase catalytic subunit PRKX (Homo sapiens). The note with it: at 1 µM.
The target of experiment [20] is Rho-associated protein kinase 1 (Homo sapiens) (UniProt Q13464). The note with it: at 0.1 µM.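 Note: values are mean percent inhibition of ROCK1.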

In general, inhibition refers to how much of the control response was suppressed. A lower inhibition goes with a weak effect.

Sequence of Protein kinase C theta type (Homo sapiens) (Q04759 whole entry, looked up): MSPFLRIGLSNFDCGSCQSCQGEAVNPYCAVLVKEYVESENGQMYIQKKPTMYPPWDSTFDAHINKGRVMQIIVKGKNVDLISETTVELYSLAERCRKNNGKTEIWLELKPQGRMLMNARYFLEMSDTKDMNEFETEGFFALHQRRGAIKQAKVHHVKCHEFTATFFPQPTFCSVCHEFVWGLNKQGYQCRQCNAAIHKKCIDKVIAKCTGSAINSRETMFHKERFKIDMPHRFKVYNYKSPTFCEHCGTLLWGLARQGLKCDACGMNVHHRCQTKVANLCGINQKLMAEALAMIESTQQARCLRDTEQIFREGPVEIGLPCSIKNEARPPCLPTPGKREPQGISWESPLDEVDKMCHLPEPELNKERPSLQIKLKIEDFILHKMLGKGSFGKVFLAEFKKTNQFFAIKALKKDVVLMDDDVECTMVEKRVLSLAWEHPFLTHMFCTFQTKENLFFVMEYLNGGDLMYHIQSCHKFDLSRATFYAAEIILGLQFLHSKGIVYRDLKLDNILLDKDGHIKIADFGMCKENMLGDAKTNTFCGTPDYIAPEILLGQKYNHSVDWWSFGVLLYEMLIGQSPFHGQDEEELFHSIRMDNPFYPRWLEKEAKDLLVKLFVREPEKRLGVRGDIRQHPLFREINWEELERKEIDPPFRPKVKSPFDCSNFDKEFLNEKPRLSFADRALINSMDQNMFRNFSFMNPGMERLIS
Sequence of Protein kinase C beta type (Homo sapiens) (P05771 2-671 limits assumed): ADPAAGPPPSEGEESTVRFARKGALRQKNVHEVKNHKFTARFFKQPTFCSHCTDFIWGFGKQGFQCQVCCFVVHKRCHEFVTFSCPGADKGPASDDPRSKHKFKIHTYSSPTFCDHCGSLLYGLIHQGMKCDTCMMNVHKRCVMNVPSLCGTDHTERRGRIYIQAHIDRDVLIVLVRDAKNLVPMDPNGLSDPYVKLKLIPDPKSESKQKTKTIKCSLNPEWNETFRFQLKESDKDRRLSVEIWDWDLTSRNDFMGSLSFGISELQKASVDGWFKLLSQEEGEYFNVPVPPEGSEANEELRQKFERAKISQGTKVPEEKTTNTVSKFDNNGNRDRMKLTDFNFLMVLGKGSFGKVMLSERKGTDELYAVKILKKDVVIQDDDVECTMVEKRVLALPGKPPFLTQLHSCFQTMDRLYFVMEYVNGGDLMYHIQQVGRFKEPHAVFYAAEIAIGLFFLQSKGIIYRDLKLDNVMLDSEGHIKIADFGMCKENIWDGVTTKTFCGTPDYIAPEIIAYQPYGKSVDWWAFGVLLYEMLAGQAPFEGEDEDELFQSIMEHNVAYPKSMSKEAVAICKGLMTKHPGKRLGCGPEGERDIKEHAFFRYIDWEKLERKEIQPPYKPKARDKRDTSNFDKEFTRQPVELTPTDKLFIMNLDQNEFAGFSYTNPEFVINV
Sequence of Rho-associated protein kinase 1 (Homo sapiens) (Q13464 2-1354 limits assumed): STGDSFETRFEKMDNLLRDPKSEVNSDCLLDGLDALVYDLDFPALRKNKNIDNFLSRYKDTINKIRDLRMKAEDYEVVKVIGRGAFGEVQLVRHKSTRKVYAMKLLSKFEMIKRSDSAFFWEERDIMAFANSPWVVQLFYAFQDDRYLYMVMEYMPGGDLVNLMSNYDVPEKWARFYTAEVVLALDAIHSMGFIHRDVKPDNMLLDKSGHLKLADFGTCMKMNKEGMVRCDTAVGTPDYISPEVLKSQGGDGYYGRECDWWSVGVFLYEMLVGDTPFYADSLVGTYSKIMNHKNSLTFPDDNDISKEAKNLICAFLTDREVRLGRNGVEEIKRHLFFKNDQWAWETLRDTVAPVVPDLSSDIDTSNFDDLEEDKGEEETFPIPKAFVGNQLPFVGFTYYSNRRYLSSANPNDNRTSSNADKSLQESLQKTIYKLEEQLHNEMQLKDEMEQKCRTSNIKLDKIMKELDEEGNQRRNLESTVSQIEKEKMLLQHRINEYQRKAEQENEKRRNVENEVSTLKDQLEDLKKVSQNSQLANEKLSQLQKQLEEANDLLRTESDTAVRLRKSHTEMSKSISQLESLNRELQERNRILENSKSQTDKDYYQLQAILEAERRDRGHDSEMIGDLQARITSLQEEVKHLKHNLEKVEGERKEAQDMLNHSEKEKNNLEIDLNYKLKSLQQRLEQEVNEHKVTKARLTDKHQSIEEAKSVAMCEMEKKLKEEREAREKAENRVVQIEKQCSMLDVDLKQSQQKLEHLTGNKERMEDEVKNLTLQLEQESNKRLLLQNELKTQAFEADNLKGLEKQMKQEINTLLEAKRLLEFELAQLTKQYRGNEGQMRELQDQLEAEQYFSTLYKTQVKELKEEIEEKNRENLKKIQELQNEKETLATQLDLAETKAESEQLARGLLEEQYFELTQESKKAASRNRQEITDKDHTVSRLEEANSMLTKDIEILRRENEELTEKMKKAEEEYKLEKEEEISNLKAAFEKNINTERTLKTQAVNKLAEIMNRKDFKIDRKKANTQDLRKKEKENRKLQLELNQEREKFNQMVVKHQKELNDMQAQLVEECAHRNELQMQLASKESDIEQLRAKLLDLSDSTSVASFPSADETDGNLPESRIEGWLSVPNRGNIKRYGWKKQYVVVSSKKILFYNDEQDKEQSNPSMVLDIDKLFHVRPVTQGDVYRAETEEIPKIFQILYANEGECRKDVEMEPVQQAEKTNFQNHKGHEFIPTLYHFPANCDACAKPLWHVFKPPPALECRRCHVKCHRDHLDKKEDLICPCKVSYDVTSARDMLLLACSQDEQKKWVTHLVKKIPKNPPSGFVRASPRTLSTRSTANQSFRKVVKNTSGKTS

For `NC(=O)c1cc(-c2ccncc2)cc(-c2ccccc2)c1N`, the inhibition stood at 4.29% in experiment [1]; 2.83% in experiment [2]; 4.85% in experiment [3]; 2.27% in experiment [4]; 4.49% in [5]; 1.9% in experiment [6]. Besides, the inhibition turned out to be 2.02% in experiment [7]; 4.07% in experiment [8]; 6.39% in experiment [9]; 5.01% in experiment [10]; 5.63% in [11]; 5.86% in experiment [12]. Moreover, the inhibition was determined as 6.16% in [13]; 3.61% in [14]; 8.21% in experiment [15]; 2.71% in [16]; 5.42% in experiment [17]; 1.92% in [18]. Further, the inhibition in [19] turned out to be 2.61%; in experiment [20], 1.71%.

Consider `CCC(=O)Nc1ccc(C)c(-c2ccc(C(=O)NCC3CC3)cc2)c1`, for which the inhibition was found to be 2.13% in experiment [1]; 0.11% in experiment [2]; 0.41% in experiment [3]; 1.23% in experiment [4]; 1.92% in [5]; 0.61% in experiment [6]. Moreover, the inhibition was 1.48% in [7]; 2.88% in [8]; 2.86% in [9]; 1.86% in [10]; 0.39% in experiment [11]; 2.64% in experiment [12]. Further, the inhibition in experiment [13] was 2.11%; in experiment [14], 2.33%; in experiment [15], 2.99%; in experiment [16], 1.03%; in experiment [17], 3.23%; in [18], 0.64%. For the same compound, the inhibition was 1.66% in [19] and 2.95% in experiment [20].

The record behind these values is ChEMBL document CHEMBL1961873, “Compounds: GSK PKIS; Assays: Nanosyn kinase panel” (2012).
